# Screen size: about 1,200 compounds; about 290 (24%) were called active. About 3% were inconclusive and are not listed. The list is a sample of the results. Potency and affinity values are given separately. Unmarked numbers belong to inactive results.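 The calls were made as follows: active = compounds lowering cell viability signal with fitted half-maximal concentration at most ten times their highest tested concentration; inconclusive = flat fit with 30 to 70% signal loss, or poor fit; inactive = the rest.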
# Assay: cytotoxicity in HEK293T cells – cell-based, CellTiter-Glo luminescence, cherry-picks, cytotoxicity control for LMP1 NF-kB inhibitor project, dose response (AID 504861)
# Details: HEK293T viability, CellTiter-Glo ATP luminescence, 48 h; series mostly up to 26 µM; activity change, negative = cytotoxicity: at the top concentration
row,Structure (SMILES),"activity change, negative = cytotoxicity"
1,COc1cc(C(=O)Oc2ccccc2/C=N/NC(=O)c2ccc(C)c(Cl)c2)cc(OC)c1OC,2.62%
2,COc1cc(/C=N/NC(=O)c2cccc(S(=O)(=O)N3CCOCC3)c2)cc(OC)c1O,-1.07%
3,CCCCCC(=O)NC(=S)Nc1ccc(Br)cc1C,5.46%
4,O=C(N/N=C/c1cccc(O)c1)c1ccc2c(c1)OCCO2,1.25%
5,Cc1cccc(C)c1NC(=O)CN(C)C(=O)c1ccc(-c2cccc(C(F)(F)F)c2)o1,-5.78%
6,COCCNC(=O)C(=O)NCC1OCCN1C(=O)c1ccc(Cl)cc1 (stereo unspecified),8.08%
7,COC(=O)c1ccc(/C=C(/NC(=O)c2ccccc2)C(=O)N2CCOCC2)cc1,1.26%
8,Cc1ccc(N=c2c([N+](=O)[O-])nn(-c3ccc4c(c3)OCCO4)n2O)cc1F,23.8%
9,COc1ccc(C(=O)NC(=S)NNC(=O)c2ccc3ccccc3n2)cc1,1.74%
10,CC(=O)Nc1ccc(OCC(O)CNC(C)C)cc1 (stereo unspecified),5.57%
11,COc1ccc(-c2cnc(NCc3cc4c(cc3[N+](=O)[O-])OCO4)n2C)cc1,6.75%
12,Cc1ccc(-n2c(C)c([N+](=O)[O-])c3ccc(O)c(CN(C)C)c32)cc1,-4.92%
13,O=C(Nc1ncccc1O)c1ccc(S(=O)(=O)NCc2ccco2)cc1,-2.08%
14,O=C(/C=C/Nc1ccc(Br)cc1F)c1ccccc1,-4.86%
15,CC(=O)c1c(C)[nH]c(C(=O)Nc2ccc(C)cn2)c1C,5.29%
16,Cc1ccsc1/C=N/NC(=O)c1ccc2c(c1)OCCO2,-4.75%
17,COc1ccccc1C=NN=Cc1ccccc1O,5.09%
18,CN(C)c1cccc(C(=O)N/N=C/c2ccccc2F)c1,-0.047%
19,CCc1nnc(NC(=O)c2ccc(S(=O)(=O)N3CCOCC3)cc2)s1,5.76%
20,CCCn1c(C)cc(C(=O)COC(=O)c2ccc[nH]c2=O)c1C,3.28%
21,CCn1c2ccccc2c2cc(/C=C(/C#N)C(N)=S)ccc21,-9.81%
22,Oc1c(N=NC(=S)Nc2ccccc2F)c2ccccc2n1Cc1cccc(Cl)c1,2.68%

row,Structure (SMILES),"activity change, negative = cytotoxicity"
1,COC(=O)C1=C(C)N(c2cc(C)cc(C)c2)/C(=C/c2ccc(O)cc2)C1=O,0.245%
2,O=C(CN1CCN(S(=O)(=O)c2ccc(F)cc2)CC1)Nc1cccc(C(F)(F)F)c1,3.31%
3,COC(=O)/C=C/C(=O)Nc1cccc(C(F)(F)F)c1,9.97%
4,CCOc1ccc(C(=O)Nc2nnc(SCC(=O)NCC3CCCO3)s2)cc1 (stereo unspecified),10.5%
5,CN=C1S/C(=C\c2ccc(O)c(Br)c2)C(=O)N1C,6.54%
6,CC(=O)O[C@H]1CC[C@@]2(C)C(=CC[C@H]3[C@@H]4CC[C@H](C(C)=O)[C@@]4(C)CC[C@@H]32)C1,-0.254%
7,NC(=O)C1(Nc2ccc([N+](=O)[O-])cc2)CCCC1,-8.21%
8,Cc1ccccc1Cn1c(O)c(N=NC(=S)Nc2ccccc2F)c2ccccc21,8.25%
9,CCOc1ccc(NC(=O)Cn2cc(C(=O)CC)c3ccccc32)cc1,9.94%
10,O=C(O)c1ccc(N/N=C/c2ccc3ncccc3c2)cc1,18.4%
11,COc1cccc(C(=O)Nc2nc3ccccc3[nH]2)c1,-10.2%
12,O=C(CSc1nc2ccccc2c(=O)n1CCCN1CCOCC1)Nc1ccc(Br)cc1,5.39%
13,CC(C)(C)c1ccc(C(=O)Nc2nnc(SCC(=O)NCC3CCCO3)s2)cc1 (stereo unspecified),6.78%
14,CCC(Oc1ccccc1)C(=O)NC1CCSC1=O (stereo unspecified),11.1%
15,O=C(NC1CCCCC1)N1CCN(c2ccc([N+](=O)[O-])cc2)CC1,-5.64%
16,CCOC(=O)c1sc2nc(C)nc(NCc3ccccc3)c2c1C,-0.055%
17,CCN(CC(=O)Nc1ccc(NC(C)=O)cc1)C(=O)c1cccnc1Sc1ccc(C)c(C)c1,3.97%
18,Cc1ccccc1C(=O)NC(=S)Nc1ccc(N2CCN(C(=O)c3ccccc3)CC2)cc1,-0.757%
19,Cc1ccc(CNC(=O)C(=O)NCC2OCCN2S(=O)(=O)c2ccc(Cl)cc2)cc1 (stereo unspecified),12.9%
20,CN1CCN(/N=C/c2ccc(N(c3ccccc3)c3ccccc3)cc2)CC1,-5.7%
21,O=[N+]([O-])c1ccc(O)c(/C=N/Nc2ncnc3c2cnn3-c2ccccc2)c1,13%
22,COc1cccc(/C=N/Nc2ncnc(N)c2[N+](=O)[O-])c1OC,4.22%

row,Structure (SMILES),"activity change, negative = cytotoxicity"
1,Cc1cc(C(=O)COc2cccnc2[N+](=O)[O-])c(C)n1-c1ccccc1F,-9.11%
2,Cc1ccsc1-c1nc(CSCC(=O)N2CCN(c3ccccc3)CC2)c(C)o1,-11.5%
3,Oc1c(N=NC(=S)Nc2ccccc2F)c2ccccc2n1Cc1ccc(F)cc1,-7.28%
4,COc1ccc(Cn2c(SCc3cc(C)ccc3C)nc3cc(OC)c(OC)cc3c2=N)cc1,3.5%
5,COc1ccc(-c2cn3nc4c(nc3n2)CCCC4)cc1,5.52%
6,CCOC(=O)C1=C(C)NC(C)=C(C(=O)OCC)C1C(=O)OCC(=O)N(C)C1CCS(=O)(=O)C1 (stereo unspecified),15.2%
7,O=C(CCCN1C(=O)/C(=C/c2ccccc2Cl)SC1=S)NNC(=O)c1ccccc1Cl,4.78%
8,Cc1cc(C(=O)CSc2nnc(-c3cccs3)o2)c(C)n1-c1ccccc1,1.11%
9,O=C(O)CN1C(=O)/C(=C\c2ccccc2OCc2ccc(Cl)cc2Cl)SC1=S,5.71%
10,O=c1c2cnn(-c3ccccc3)c2nc(-c2cccs2)n1-c1ccc(Br)cc1,1.27%
11,COc1ccc(N2CCN(CCNC(=O)CCCn3c(=O)[nH]c4cc(Cl)ccc4c3=O)CC2)cc1,5.79%
12,COc1ccc(NC(=O)c2ccc(-c3ccccc3)cc2)cc1S(=O)(=O)N1CCOCC1,0.12%
13,COc1cc(C(=S)N2CCOCC2)cc(OC)c1OC(=O)c1ccc(F)cc1,2.77%
14,CC(C)CCNC(=O)C1CCN(S(=O)(=O)c2ccc3c(c2)CC(C)N3C(=O)C2CC2)CC1 (stereo unspecified),-4.11%
15,COc1ccc(OC)c(S(=O)(=O)NC(C)CCc2ccccc2)c1 (stereo unspecified),-3.46%
16,COc1ccc(C(=O)CSc2nnc(Cc3ccccc3)o2)cc1,-0.444%
17,Cc1ccc(-c2nc3cccnc3o2)cc1NC(=O)COc1ccc(C(C)(C)C)cc1,-1.19%
18,CCc1ccc(C(=O)COC(=O)c2cccc(N3C(=O)c4c(C)nc5ccccc5c4C3=O)c2)cc1,17.6%
19,CCOC(=O)Cc1csc(N/N=C\c2ccc(N(C)C)cc2)n1,-1.39%
20,O=C(OCc1ccccc1F)c1cc2ccccc2cc1O,-1.01%
21,Cc1cc(OCC(=O)Nc2cnn(CCCC(=O)O)c2)ccc1Cl,13.2%
22,C=CCn1c(SCc2ccc3nonc3c2)nnc1-c1cccs1,1.17%

# Source: PubChem BioAssay AID504861 (Broad Institute, 2011)
